Screens: PubChem, National Center for Advancing Translational Sciences (NCATS)
TDP1 cell noCPT: qHTS for Inhibitors of human tyrosyl-DNA phosphodiesterase 1 (TDP1): qHTS in cells in absence of CPT. 15% of 420,000 active. AID 686978, 2013. Potency, µM (doses to about 46.2 µM), for the others: at the top dose activity change, negative = growth inhibition, most hits filed as inhibitors. DT40 Tdp1-/- hTDP1 cells, no CPT, ATP luminescence, 48 h; further: nearly all actives have a fitted effect of over 55% in size
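Compound effects on proliferation are scored in DT40 Tdp1-/-;hTDP1 cells in the absence of CPT. ATP levels (CellTiter-Glo luminescence) are recorded after a ≥48 hr, 37 °C incubation.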
DT40 TDP1 CPT: DT40-hTDP1 cell growth loss with CPT; chicken DT40 Tdp1-/-;hTDP1 cells + 20 nM CPT, ATP luminescence, 48 h; Potency, µM (titrated, usually from 46.2 µM), for inactives: top-dose activity change, negative = growth inhibition, most hits filed as inhibitors; 12% of 420,000 active; further: nearly all actives have a fitted effect of over 55% in size
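Chicken DT40 Tdp1-/- cells complemented with human TDP1, 400 cells/well, exposed to compounds plus 20 nM camptothecin for at least 48 h at 37 C; viability read as ATP content by CellTiter-Glo luminescence.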
KB-V1 cytotox: kills drug-selected multidrug resistant KB-V1 cells; KB-V1 MDR cells viability, CellTiter-Glo, 72 h; Potency, µM (top dose mostly 46.1 µM), hits mostly cytotoxic; 3.4% of 400,000 active; AID 1347076; further: nearly all actives have a fitted effect of over 60% in size
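Luminescent ATP read-out (CellTiter-Glo, 10 min) measures survival of drug-selected KB-V1 MDR cells after 72 h, 37 degrees C compound exposure. Medium: phenol-red-free DMEM, 10% FBS. Values from fitted concentration-response curves.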
KB-3-1 cytotox: KB-3-1 parental cell cytotoxicity; AID 1347075; 1.4% of 400,000 active; KB-3-1 viability, CellTiter-Glo ATP luminescence, 72 h; Potency, µM (titrated, usually from 46.1 µM), hits mostly cytotoxic; further: nearly all actives have a fitted effect of over 60% in size
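KB-3-1 parental drug-naive adenocarcinoma cells in DMEM/10% FBS, incubated 72 h at 37 C with pin-transferred compounds across a concentration series. Viability by CellTiter-Glo luminescence; concentration-response curves fitted after normalization.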
HT1080 IDH1KD tx: HT-1080 IDH1 knockdown cell toxicity (counter line) | HT-1080 IDH1 knockdown viability, ATP luminescence, 48 h | Potency, µM (highest dose often 46.1 µM), for inactives: at the highest dose activity, negative = toxicity, usual class: cytotoxic | 2% of 360,000 active | AID 686971;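 further: 0% = DMSO wells and -100% = cell-free medium wells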
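Luminescent ATP read-out (CellTiter-Glo, 10 min at room temperature) after 48 h compound exposure at 37 °C gave viability of IDH1-knockdown HT-1080 cells. Activity was normalised to DMSO and cell-free wells, then fitted as concentration-response curves.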
HT1080NT lethal: kills 2HG-producing HT-1080-NT fibrosarcoma cells. HT-1080-NT fibrosarcoma viability, CellTiter-Glo ATP luminescence, 48 h. Potency, µM (series often up to 46.1 µM), inactives show at the highest dose activity, negative = less viability, most hits filed as cytotoxic. 1.6% of 360,000 active. AID 686970;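 further: NT is the 2HG producing partner of a matched IDH1 knockdown line; 0% = DMSO-treated cells and -100% = media-only wells without cells; nearly all actives have a fitted effect of over 55% in size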
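Read-out is CellTiter-Glo luminescence after 10 minutes at room temperature, following 48 hours' compound treatment of HT-1080-NT cells (750 cells/well, RPMI, 5% FBS, 37 degrees C).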
* = called active by the depositor; i = inactive; ? = inconclusive; . = no result given. The list is not random: actives were taken first. Their share in the collection is about 19%. The call rests on the fitted dose curve; in most records, active means well fitted curve in the direction sought with a large enough effect; inconclusive means small, poorly fitted or top-dose-only effect, or another doubt; inactive means no such curve, though single readings can be large; an effect the other way counts as inactive or inconclusive. Unless noted, on the % scale 0 is the no-effect control and ±100 the full control effect; potency means the concentration at half of the fitted maximal effect.

SMILES | TDP1 cell noCPT | DT40 TDP1 CPT | KB-V1 cytotox | KB-3-1 cytotox | HT1080 IDH1KD tx | HT1080NT lethal
CC(=O)Nc1cc(NC(C)=O)cc(C(=O)OCC(=O)Nc2ccc(S(=O)(=O)NC3=NCCCCC3)cc2)c1 | 10% | -2% | ? | i | 7% | 9%
O=C(Nc1cccc(Cl)c1)Nc1ccccc1C(=O)O | -14% | -3% | ? | ? | ? | -5%
COc1cc(/C=C2\C(=O)ON=C2c2ccccc2)cc(OC)c1OC | 16µM* | ? | i | i | -14% | ?
COc1ccc(CNC(=O)CS(=O)CC(=O)O)cc1OC (stereo not drawn) | -13% | -6% | i | i | 10% | 14%
CC(=O)Nc1cc(-c2nc3ccccc3o2)ccc1Cl | -10% | 11% | i | i | 9% | 7%
Cc1nn(-c2ccccc2)c(C)c1/C=N/NC(=O)c1cccs1 | 15µM* | 9.2µM* | 21µM* | ? | -7% | -17%
C=CC[C@H](CC(=O)N(CCO)Cc1ccccc1)C(=O)N[C@@H](COC(=O)[C@H](CC=C)CC(=O)OC(C)(C)C)Cc1c[nH]c2ccccc12 | 16µM* | 15µM* | ? | ? | ? | ?
O=S(=O)(CCSc1nc2ccccc2o1)c1nc2ccccc2s1 | 3.7µM* | 4.1µM* | i | i | 6.3µM* | 10µM*
CCC(=O)N1c2ccccc2CC1C(=O)NCCc1ccccc1C (stereo not drawn) | -21% | ? | i | i | . | .
Cc1cc2nc(-c3ccc(SCC(=O)Nc4nccs4)nc3)[nH]c2cc1C | 16µM* | 16µM* | ? | i | ? | ?
OC[C@@H]1CN(Cc2cccs2)C[C@H](n2cnc3c(NCc4ccc(F)cc4)ncnc32)O1 | -29% | ? | i | i | 0% | -3%
COc1ccc(S(=O)(=O)NCCSCc2ccc(Cl)cc2)cc1NC(C)=O | 26µM* | ? | ? | i | 4% | -1%
Cc1ccc(SCC(=O)OCC(=O)NC2(C#N)CCCCC2)cc1 | 11% | 7% | i | i | 0% | 12%
O=[N+]([O-])c1cc(C(F)(F)F)cc([N+](=O)[O-])c1NCc1cccnc1 | -23% | -17% | i | i | -6% | -2%
COc1ccc(N2CCN(C(=O)c3cc(C)oc3C)CC2)cc1 | -14% | -13% | i | i | 10% | 21%
O=C(/C=C/c1ccco1)NC(=S)Nc1ccc(C(=O)O)cc1 | -13% | -24% | i | i | -7% | -3%
C/C(=N\Nc1nc2c(s1)CCCC2)c1ccc(Cl)cc1 | 8.2µM* | 13µM* | ? | ? | 23µM* | 23µM*
CC(C)CCn1c(=O)c2ccccc2n2c(CCC(=O)NC3CCN(Cc4ccccc4)CC3)nnc12 | ? | ? | i | i | 7% | 5%
Cc1ccc(C)c(Nc2nn3c(=O)c4ccc(C(=O)NC5CCCCC5)cc4nc3s2)c1 | 8.2µM* | 7.3µM* | ? | i | . | .
COc1ccccc1CN(C)C(=O)c1cccc(S(=O)(=O)N2CCCC2)c1 | -10% | ? | ? | i | 6% | 5%
COc1ccccc1/C=C1\C(=O)Nc2ccccc21 | 21µM* | ? | i | i | -1% | -12%
COc1cc(/C=C2\CCC(C3CCCC3)C2=O)cc(OC)c1OC (stereo not drawn) | 16µM* | ? | i | i | -1% | 7%
CCNC(=S)NNc1nc(N2CCCCC2)nc(N2CCOCC2)n1 | 1% | 4% | ? | ? | 3% | -4%
CCN(Cc1nc2cc(Cl)ccc2c(=O)[nH]1)C(=O)c1cc(C2CC2)nn1-c1ccccc1 | 2.9µM* | 5.2µM* | i | i | 3% | -2%
CCCCn1nc(C(=O)Oc2ccc3c(C)cc(=O)oc3c2)c2ccccc2c1=O | ? | ? | i | i | 11% | 5%
SMILES | TDP1 cell noCPT | DT40 TDP1 CPT | KB-V1 cytotox | KB-3-1 cytotox | HT1080 IDH1KD tx | HT1080NT lethal
O=C(Nc1ccccc1-c1nnc(SCc2ccccc2)o1)c1ccccc1 | ? | ? | 15µM* | i | 4% | -4%
CCOC(=O)c1c(NC(=O)CCS(=O)(=O)c2ccccc2)sc2c1CCN(C)C2 | 16µM* | 16µM* | i | i | 5% | -25%
CN(Cc1ccccc1)c1ccc(-c2nc(-c3ccccn3)no2)cc1[N+](=O)[O-] | 18µM* | ? | ? | ? | . | .
CCC(C)c1ccccc1NC(=O)C(C)N(C)Cc1cccc(OC)c1 (stereo not drawn) | 16µM* | ? | i | i | -24% | -19%
CCCOc1ccc(-c2nc(N3CCN(C)CC3)c3ccccc3n2)cc1 | ? | 23µM* | i | i | ? | ?
CCCCCn1c(=O)[nH]c2cc(C(=O)N3CCN(c4ccccc4F)CC3)ccc2c1=O | 15µM* | ? | ? | i | -4% | -1%
Oc1ccccc1/C=N/NC(=S)NC1CC2CC1C1C=CCC21 (stereo not drawn) | 4.1µM* | 3.7µM* | 21µM* | ? | 8.2µM* | ?
CCOc1ccc(C(=O)CC(Sc2ccc(C)cc2)C(=O)O)cc1 (stereo not drawn) | ? | ? | i | i | ? | -20%
O=C(O)CCC(=O)Nc1ccc(-c2csc(Nc3cccc4ccccc34)n2)cc1 | 19% | 1% | i | i | 1% | -2%
Cc1cc(C)cc(-n2ccnc2SCC(=O)Nc2nnc(C)s2)c1 | 3.3µM* | 4.1µM* | ? | ? | . | .
CCOC(=O)Nc1ccc2c(c1)N(C(=O)CN1CCN(CCO)CC1)c1ccccc1CC2 | -13% | -22% | i | i | 9% | 5%
CCCCCC(=O)N1C[C@H](O)[C@@H](n2cc(-c3ccc(F)cc3)nn2)C[C@@H]1c1ccc(C)cc1 | ? | ? | ? | ? | -21% | -15%
COc1cc(CNc2ncnc3c2ncn3[C@H]2CN(CCN3CCOCC3)C[C@@H](CO)O2)cc(OC)c1OC | -7% | -3% | i | i | 6% | 8%
O=C(CCS(=O)(=O)c1ccc(Cl)cc1)Nc1nc(-c2ccncc2)cs1 | 13µM* | 16µM* | i | i | 0% | -11%
COCCNC(=O)c1cccc(OC2CCN(Cc3ccc(F)cc3OC)CC2)c1 | 6% | -15% | i | i | 1% | 6%
Cc1ccc(C(CC(=O)N2CCOCC2)c2ccco2)cc1 (stereo not drawn) | ? | 16µM* | i | ? | 0% | -4%
O=C(C1CC1)N1CCc2cc(Br)cc(S(=O)(=O)N3CCCCCC3)c21 | 21µM* | ? | 9.2µM* | ? | -16% | -9%
CCOC(=O)c1ccc(-n2c(CN(CC)CC)nc3ccc([N+](=O)[O-])cc3c2=O)cc1 | ? | 18µM* | i | i | -3% | -3%
CCC[N+]1(CC#CCC(c2ccccc2)c2ccccc2)CCCCC1 | 1.3µM* | 1.5µM* | i | 2.6µM* | ? | -27%
O=C(CCCN1C(=O)/C(=C/c2ccccc2Cl)SC1=S)NNC(=O)c1ccccc1Cl | 21µM* | ? | i | ? | ? | ?
